# Data from the supplement of paper PMC12669032.
# Test system: Bacteroides clarus
# Test: growth AUC relative to DMSO control (median of replicates) (fraction); higher = more growth (less inhibition), active = hit call of the paper
# Conditions: 20 µM; 24 h;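 active = AUC reduced over 20% with Padj below 0.05 in at least 2 of 3 replicates; inactive = otherwise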
# Outline: (§1)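 Three biological replicates, each grown on a separate day, were combined as a median for every value. In each, a gut bacterial monoculture in mGAM started at OD600 0.05 and grew anaerobically at 37 °C with 20 µM compound (1% DMSO), with OD600 read hourly over 24 h. Area under the growth curve was normalised against the plate median of solvent-only wells, or against row and column medians on the industrial chemical plate, after the minimum OD was set to 0.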
row,Structure (SMILES),growth AUC
1,Clc1ccc(C(c2ccccc2Cl)C(Cl)Cl)cc1 (configuration not stated),0.936 (inactive)
2,CSc1nc(NC2CC2)nc(NC(C)(C)C)n1,0.988 (inactive)
3,CCc1cccc(C)c1N(C(=O)C(=O)O)[C@@H](C)C(=O)O,1.02 (inactive)
4,CCNc1nc(NC(C)(C)C)[nH]c(=O)n1,0.98 (inactive)
5,CC(C)N(C(=O)C(=O)O)c1ccccc1,1.05 (inactive)
6,Cc1nn(C)c(F)c1C(=O)Nc1ccccc1C(C)CC(C)C (configuration not stated),0.959 (inactive)
7,CC(C)c1cc(Oc2ccccc2)cc(C(C)C)c1NC(=S)NC(C)(C)C,0.96 (inactive)
8,CCCCOCCOC(=O)COc1ccc(Cl)cc1Cl,0.991 (inactive)
9,CCOC(=O)C(C)Oc1ccc(Oc2nc3ccc(Cl)cc3o2)cc1 (racemic),0.96 (inactive)
10,C/C=C/C(=O)Oc1c(C(C)CCCCCC)cc([N+](=O)[O-])cc1[N+](=O)[O-] (mixture of isomers),0.0314 (active)
11,c1ccc2c(c1)Cc1ccccc1-2,1 (inactive)
12,CC(C)(C)C(O)/C(=C\c1ccc(Cl)cc1)n1cncn1 (configuration not stated),0.987 (inactive)
13,Oc1ccccc1,0.991 (inactive)
14,Cc1c(Br)c2ccc(F)cc2n1S(=O)(=O)c1ncn(S(=O)(=O)N(C)C)n1,1 (inactive)
15,NC(Cn1cncn1)C(=O)O (configuration not stated),0.992 (inactive)
16,CCCCC(CC)COC(=O)COc1ccc(Cl)cc1C (configuration not stated),0.997 (inactive)
17,c1ccc(CNc2ncnc3nc[nH]c23)cc1,0.992 (inactive)
18,CON=C(Cc1cccnc1)c1ccc(Cl)cc1Cl,0.971 (inactive)
19,COC(=O)Cc1cccc2ccccc12,0.989 (inactive)
20,CC1(C)C(=O)Oc2ccc(OS(C)(=O)=O)cc21,0.993 (inactive)
21,CN(C)c1ccc(N=NS(=O)(=O)[O-])cc1.[Na+],1.01 (inactive)
22,CCOC(=O)Cn1c(=O)sc2cccc(Cl)c21,0.979 (inactive)

# Test system: Bacteroides dorei
# Test: as above
# Conditions: 20 µM; 24 h
# Outline: as §1
row,Structure (SMILES),growth AUC
1,O=C(O)Cc1c(Cl)ccc(Cl)c1Cl,1.02 (inactive)
2,COc1cc(OC)c(Cl)cc1N,1.02 (inactive)
3,O=S(Cc1ccc(Cl)cc1)c1ccc(Cl)cc1 (configuration not stated),0.986 (inactive)
4,Cc1cc(C)c(C2=C(O)C3(CCCC3)OC2=O)c(C)c1,1.01 (inactive)
5,CN(C)C(=O)c1cccnc1S(N)(=O)=O,1.03 (inactive)
6,CCCN(CCOc1c(Cl)cc(Cl)cc1Cl)C(N)=O,0.935 (inactive)
7,Cc1nn(C)c(OCC(=O)c2ccccc2)c1C(=O)c1ccc(Cl)cc1Cl,0.987 (inactive)
8,CC(C)(C)Nc1nc(N)nc(Cl)n1,0.993 (inactive)
9,COC(=O)c1c(Cl)nn(C)c1S(=O)(=O)NC(=O)Nc1nc(OC)cc(OC)n1,1.02 (inactive)
10,[S],1.07 (inactive)
11,CCCCCCCCc1c(CC)nc2ncnn2c1N,0.989 (inactive)
12,Cn1cc(C(=O)Nc2ccccc2-c2cc(F)c(F)c(F)c2)c(C(F)F)n1,0.972 (inactive)
13,CCCOc1nc2ccc(I)cc2c(=O)n1CCC,1.01 (inactive)
14,CNc1nc(NC(C)C)nc(SC)n1,0.989 (inactive)
15,CC(C)(C)[C@@H](O)[C@@H](Cc1ccc(Cl)cc1)n1cncn1 (mixture of isomers),0.909 (inactive)
16,Cc1ccc2c(c1)[C@H](Nc1nc(N)nc(C(C)F)n1)[C@@H](C)C2 (some centres not stated),0.989 (inactive)
17,CCN(CC)c1nc(C)cc(=O)[nH]1,1.02 (inactive)
18,Clc1ccc(C(c2ccccc2Cl)C(Cl)Cl)cc1 (configuration not stated),0.976 (inactive)
19,CSc1nc(NC2CC2)nc(NC(C)(C)C)n1,1.03 (inactive)
20,CCc1cccc(C)c1N(C(=O)C(=O)O)[C@@H](C)C(=O)O,0.963 (inactive)
21,CCNc1nc(NC(C)(C)C)[nH]c(=O)n1,1.01 (inactive)
22,CC(C)N(C(=O)C(=O)O)c1ccccc1,1.03 (inactive)
23,Cc1nn(C)c(F)c1C(=O)Nc1ccccc1C(C)CC(C)C (configuration not stated),0.988 (inactive)
24,CC(C)c1cc(Oc2ccccc2)cc(C(C)C)c1NC(=S)NC(C)(C)C,0.983 (inactive)
25,CCCCOCCOC(=O)COc1ccc(Cl)cc1Cl,0.867 (inactive)
